Screening data from PubChem BioAssay.
TDP1 inh: inhibitors of human tyrosyl-DNA phosphodiesterase TDP1 | Q9NUW8 | recombinant TDP1, AlphaScreen DNA substrate cleavage | Potency, µM (series often up to 130 µM), for inactives: top-dose activity change, negative = inhibition, most hits filed as inhibitors | 350,000 tested, 0.28% active; also: potency is read from the fitted curve at half-maximal effect; % is scaled to controls: 0 for no effect and ±100 for the full control effect; nearly all actives have a fitted effect of over 40% in size
Target sequence (Q9NUW8 whole entry, looked up): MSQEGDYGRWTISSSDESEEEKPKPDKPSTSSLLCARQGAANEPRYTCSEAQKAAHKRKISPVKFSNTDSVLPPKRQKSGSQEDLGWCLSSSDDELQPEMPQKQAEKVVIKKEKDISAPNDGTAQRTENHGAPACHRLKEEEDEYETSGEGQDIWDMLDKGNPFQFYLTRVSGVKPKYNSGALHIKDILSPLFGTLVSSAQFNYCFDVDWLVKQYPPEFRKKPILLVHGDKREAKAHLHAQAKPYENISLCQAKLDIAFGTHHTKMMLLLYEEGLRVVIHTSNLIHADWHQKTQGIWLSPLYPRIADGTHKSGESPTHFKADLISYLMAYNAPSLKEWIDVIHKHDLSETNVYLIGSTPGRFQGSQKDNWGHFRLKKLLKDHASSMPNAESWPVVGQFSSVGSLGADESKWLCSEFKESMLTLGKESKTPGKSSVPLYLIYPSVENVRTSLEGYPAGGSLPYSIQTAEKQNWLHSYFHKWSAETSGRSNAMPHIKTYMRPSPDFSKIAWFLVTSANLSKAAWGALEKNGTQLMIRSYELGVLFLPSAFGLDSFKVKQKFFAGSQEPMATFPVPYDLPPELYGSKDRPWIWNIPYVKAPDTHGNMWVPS
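Tdp1 1 nM final; 15 min RT w/ cpd; substrate 15 nM, 5 min; beads 10 ug/ml, 10 min; AlphaScreen read. Neg ctrl: no enzyme.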
HepG2 tox: HepG2 cytotoxicity, counter-screen for TGF-b inhibitors; Potency, µM (titrated, usually from 46.1 µM), without a hit: at the top dose activity change, negative = cytotoxicity, hits mostly cytotoxic; HepG2 CAGA-GFP viability, ATP luminescence, 18 h; 410,000 tested, 0.76% active; also: potency is read from the fitted curve at half-maximal effect
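CellTiter-Glo luminescence gave cytotoxicity after 18 hours at 37 degrees C. The cells were HepG2 CAGA-GFP in 1% FBS DMEM, stimulated with 500 pg/mL TGF-beta after compound addition. %Activity was normalised to no-cell wells (complete cell-killing) and DMSO (no toxicity), and curves were fitted and classified.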
DT40 TDP1 no CPT: qHTS for Inhibitors of human tyrosyl-DNA phosphodiesterase 1 (TDP1): qHTS in cells in absence of CPT | Potency, µM (highest dose often 46.2 µM), for the others: at the highest dose activity change, negative = growth inhibition, most hits filed as inhibitors | AID 686978, 2013 | 420,000 tested, 15% active | DT40 Tdp1-/- hTDP1 cells, no CPT, ATP luminescence, 48 h; also: potency is read from the fitted curve at half-maximal effect; % is scaled to controls: 0 for no effect and ±100 for the full control effect; nearly all actives have a fitted effect of over 55% in size
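Cells were dispensed at 400 per well, compounds added by pin tool, plates incubated ≥48 hr at 37 °C, then CellTiter-Glo added for 30 min at room temperature before luminescence reading. Line: DT40 Tdp1-/- complemented with hTDP1; camptothecin omitted.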
TGFb SMAD3 inh: inhibitors of TGF-b signaling; 410,000 tested, 1.2% active; AID 588855; HepG2 CAGA-GFP TGF-b/SMAD3 reporter, GFP fluorescence, 18 h; TGF-beta stimulated, 500 pg/mL final; Potency, µM (top dose mostly 46.1 µM), for inactives: at the highest dose activity, negative = inhibition, usual class: inhibitors; also: potency is read from the fitted curve at half-maximal effect; % is scaled to controls: 0 for no effect and ±100 for the full control effect; nearly all actives have a fitted effect of over 65% in size
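Read-out: total well GFP (ex488/em500-530) summed from mean per-cell fluorescence. Cells: HEPG2 CAGA-GFP, 1% FBS DMEM, 18 h at 37 degrees C with 500 pg/mL final TGF-beta. Unstimulated wells served as the full-inhibition control; stimulated DMSO wells = 0%.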
DT40 TDP1 CPT: growth inhibition of DT40 Tdp1-/-;hTDP1 cells with camptothecin (screen for TDP1 inhibitors). chicken DT40 Tdp1-/-;hTDP1 cells + 20 nM CPT, ATP luminescence, 48 h. Potency, µM (highest dose often 46.2 µM), without a hit: at the top dose activity change, negative = growth inhibition, actives largely listed as inhibitors. 420,000 tested, 12% active. AID 686979; also: potency is read from the fitted curve at half-maximal effect; % is scaled to controls: 0 for no effect and ±100 for the full control effect; nearly all actives have a fitted effect of over 55% in size
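Chicken DT40 Tdp1-/- cells stably complemented with human TDP1 were seeded at 400 cells/well in medium containing 20 nM camptothecin, exposed to pin-transferred compounds, and grown at 37 °C for at least 48 hr. Viability was read as ATP luminescence.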
IL-1B inflam inh: inhibitors of inflammasome signaling (IL-1 beta secretion). THP-1 LPS/ATP IL-1B secretion, AlphaLISA, 16 h; active compounds read low. AID 743279. 360,000 tested, 4.7% active. activity change, % at 57.5 µM; in the data active = activity change below about -50%; inconclusive = mostly about -30% to -49%; also: % is scaled to controls: 0 for no effect and ±100 for the full control effect
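Secreted IL-1B measured by AlphaLISA bead assay after 16 h compound exposure of THP-1 cells; compounds (final up to 57.5 uM) added 1 h before LPS (250 ng/mL) and ATP (1.25 mM) stimulation; lower signal means less secretion.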
Numbers without * were called inactive; ? = inconclusive; / = no result given; [ ] = dose if it differs, or a comment. A selection: hits, their analogues and other compounds. The true share with any hit is near 18%. Unless noted, calls follow the shape of the dose curve; as a rule, active = well fitted curve in the direction sought with a large enough effect; inconclusive = small, poorly fitted or top-dose-only effect, or another doubt; inactive = no such curve, though single readings can be large; an effect the other way counts as inactive or inconclusive.

SMILES | TDP1 inh | HepG2 tox | DT40 TDP1 no CPT | TGFb SMAD3 inh | DT40 TDP1 CPT | IL-1B inflam inh
CCCN(C(=O)Cc1nc(-c2ccc(OC)cc2)no1)c1ccccc1C | -2.6% | -14.3% | ? | -19.5% | 20.6µM* | /
Cc1ccc2cc(CNC[C@H]3O[C@@H](n4cc(C)c(=O)[nH]c4=O)C[C@@H]3O)c(N3CCOCC3)nc2c1 | / | -0.4% | -2.3% | 8.9% | 0.4% | -10.8
CCOc1ccc(CNC(=O)C2CCN(c3nnc(C)c4c(C)n(-c5ccc(C)cc5)nc34)CC2)cc1 | ? | -106.8% | 23.1µM* | ? | 8.2µM* | -98.7*
COc1ccc(Cc2nnc(NC(=O)c3ccc(OC)c(OC)c3)s2)cc1 | / | -18.3% | 23.1µM* | -8.5% | 23.1µM* | 27.5
Nc1nc2c(nc(Br)n2[C@@H]2O[C@H]3COP(=O)(O)O[C@H]3[C@@H]2O)c(=O)[nH]1 | -9.4%[56.1 µM] | / | -11.6% | / | 13.1% | /
Cc1cccc(N2CCN(Cc3cc(=O)oc4cc(C)ccc34)CC2C)c1 (stereo not given) | 7.0% | 3.4% | ? | -5.1% | ? | /
OC[C@H]1O[C@@H](n2cnc3c(NCc4ccco4)ncnc32)[C@H](O)[C@@H]1O | 6.9% | -64.6% | 2.06µM* | ? | 2.31µM* | 73.5
CCOC(=O)c1[nH]c2ccccc2c1NC(=O)CC(C)C | / | -11.9% | 2.0% | -4.6% | -3.9% | -13.8
Cc1onc(-c2c(Cl)cccc2Cl)c1C(=O)NC1CCCCC1 | / | -10.6% | 9.2µM* | -15.0% | ? | -4.5
O=C(c1cccc(F)c1)N1CCC2(CC1)CN(c1cccc(-c3ccccc3)c1)C2 | / | / | 16.4µM* | / | ? | /
CCN(CC)S(=O)(=O)c1cc(NC(=O)C(C)N2CCc3ccccc32)ccc1C (stereo not given) | 5.3% | -10.7% | 25.9µM* | ? | ? | ?
CCc1ccccc1NC(=O)CN1CCN(C(=O)CNC(=O)Cc2cccc3ccccc23)CC1 | 1.1% | -17.1% | ? | ? | -16.8% | -10.1
COCCCNc1nc2c(c(=O)n(Cc3ccc(Cl)cc3)c(=O)n2C)n1C | / | -35.7% | -57.2% | -28.1% | -15.3% | -6.3
O=C(CC(c1ccccc1)c1ccco1)Nc1nccs1 (stereo not given) | -2.6% | -3.4% | 14.6µM* | -27.3% | 25.9µM* | 6.7
COc1ccc(C(CNC(=O)c2oc3ccc(C)cc3c2C)N2CCCCC2)cc1 (stereo not given) | 2.6% | 3.8% | ? | 22.7% | 20.6µM* | 9.7
CCN1C(=O)[C@H]2[C@@H](c3ccc(-c4cc(C(C)=O)cs4)cc3)N[C@@](Cc3ccccc3)(C(=O)OC)[C@H]2C1=O | -0.4% | -1.8% | ? | 0.2% | ? | 7.8
Cc1ccc(S(=O)(=O)N2CCN(CC(=O)Nc3ccc4c(c3)CCC4)CC2)cc1C | / | 10.2% | -84.0% | -5.2% | -72.3% | 2.9
COc1ccc(NC(=O)C2Cc3c(-c4ccc5c(c4)OCO5)ccnc3O2)cc1OC (stereo not given) | / | -38.0% | 8.2µM* | -5.7% | 9.2µM* | -7.4
C#CCOC(=O)Nc1ccc(OCC(F)(F)F)nc1 | 3.5% | 5.8% | 7.31µM* | -1.6% | 9.2µM* | -1.3
COc1ccc(CN2CCC(n3cc(C(=O)N4CCCC4)nn3)CC2)c(OC)c1C | / | / | -18.7% | / | 0.4% | /
COc1cc(OC)c2ccc(=O)oc2c1C(CC(=O)N1CCOCC1)c1ccc2c(c1)OCO2 (stereo not given) | 7.9% | -14.7% | -18.0% | 0.1% | -3.2% | 2.3
COc1ccccc1N(C)S(=O)(=O)c1ccc(Cl)c(C(=O)NNC(=O)c2ccccc2O)c1 | -12.1% | -0.7% | ? | -12.9% | ? | 111.7
O=C(/C=C/c1cccc([N+](=O)[O-])c1)NCc1ccc2c(c1)OCO2 | 2.8% | 10.1% | -16.0% | 0.0% | -12.6% | -2.9
CCOC(=O)c1c(-c2ccc(C)cc2)csc1NC(=O)c1ccc(N2C(=O)CCC2=O)cc1 | -5.5% | -11.9% | -23.1% | -3.1% | -4.4% | 14.8
CCOC(=O)c1cc(C)sc1NC(=O)CN1CCN(C(=O)C2CCCO2)CC1 (stereo not given) | 2.3% | -22.0% | ? | -1.1% | ? | -6.7
SMILES | TDP1 inh | HepG2 tox | DT40 TDP1 no CPT | TGFb SMAD3 inh | DT40 TDP1 CPT | IL-1B inflam inh
Cc1cccn2c(=O)c3cc(C(=O)N(Cc4ccccc4)C(C)C)sc3nc12 | -11.8% | -34.6% | 20.6µM* | ? | 16.4µM* | /
O=C(C[C@H]1C[C@H](C(=O)N2CCOCC2)[C@@]2(CCC3CCCC3)c3[nH]c4cc(-c5ccco5)ccc4c3CCN2C1=O)NCCC1=CCCCC1 | 1.3%[56.1 µM] | -7.6% | 20.6µM* | ? | ? | ?
Cc1ccc2ncc3c(-c4ccccc4)nn(CC(=O)NC4CCCCC4)c3c2c1 | 7.1% | -24.5% | -5.0% | 1.8% | -20.8% | /
N#Cc1ccc(C(=O)Nc2cccc(S(=O)(=O)NC3=NCCC3)c2)cc1 | -4.3% | -28.0% | -21.0% | -21.3% | -21.9% | 26.2
Cc1ccc(CSc2nnc3[nH]c(=O)cc(C)n23)cc1 | 5.2% | -0.4% | -9.9% | -19.1% | 12.1% | /
COc1ccc(-n2c(=O)c3c(C)c(C)sc3n(Cc3ccc(F)cc3)c2=O)c(OC)c1 | 0.0% | 17.9% | 13µM* | 0.0% | 2.6% | -8.9
Oc1ccc(Cl)cc1C=Nc1ccc(Br)cc1 | 5.4% | -5.4% | -28.8% | 1.9% | -4.9% | 16.5
CCCCC(=O)NC(=S)NNC(=O)c1ccc(OC)cc1 | 5.5% | 0.2% | 3.26µM* | -2.5% | 4.61µM* | 205.5
CC(C)CC(=O)Nc1ccc(C(=O)NNC(=S)NC(=O)C2CCCCC2)cc1 | 13.7% | 2.8% | 16.4µM* | 6.1% | 14.6µM* | 29.5
COc1ccc2[nH]c3c(c2c1)CCN1C(=O)C(CC(=O)NCCC2=CCCCC2)C[C@H](C(=O)N2CCOCC2)[C@@]31CCC1CCCC1 (stereo not given in full) | 1.1%[56.1 µM] | 12.9% | -4.9% | 2.4% | 6.2% | -2.0
O=C(c1ccco1)N1CCN(C/C=C/c2ccccc2)CC1 | 5.2% | -37.2% | ? | 12.9% | -12.8% | -8.2
CC(=O)Nc1ccc(C2=NNC(=Nc3ccc(S(=O)(=O)N4CCOCC4)cc3)SC2)cc1 | 5.0% | -60.0% | ? | 3.4% | ? | -52.1*
Cc1ccccc1CNC(=O)c1nn(-c2ccccc2F)nc1CO | 2.3% | -6.5% | -3.2% | -14.0% | -1.4% | /
CCOc1ccccc1NC(=O)C(NC(=O)C1CCC(C)CC1)C(C)C (stereo not given) | 2.5% | -2.7% | 4.0% | 1.4% | -1.8% | 24.7
O=[N+]([O-])c1cc([N+](=O)[O-])c(Oc2cc(F)cc(F)c2)cc1NN1CCCCC1 | 1.0% | 0.0% | -24.1% | 17.0% | 18.4µM* | 21.0
Cc1ccccc1Nc1c(-c2ccc(N3CCOCC3)cc2)nc2ccc(Br)cn12 | 4.3%[12.3 µM] | -11.4% | 14.6µM* | -0.1% | 11.6µM* | /
CCCC1(CCC)NC(=O)N(CC(=O)Nc2ccc(Cl)c(S(=O)(=O)N3CCOCC3)c2)C1=O | -0.1% | -1.8% | ? | -15.5% | ? | -62.7*
